Screens (PubChem)
Rows were chosen to be rich in hits. Some 1.8% of all compounds tested hit in one or more screens of this group.
LYPLA2 inh: blocks human lysophospholipase 2, a PME1 counter-screen; inhibition, % at 5.9 µM; 320,000 tested, 0.38% active; recombinant LYPLA2, FP-Rh probe fluorescence polarization; O95372;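 active means inhibition above the screen-wide mean plus 3 SD, limit set per campaign, cut at about 26% in these data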;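 further: 0% = LYPLA2 with DMSO and 100% = wells lacking LYPLA2 enzyme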
Target sequence (O95372 whole entry, looked up): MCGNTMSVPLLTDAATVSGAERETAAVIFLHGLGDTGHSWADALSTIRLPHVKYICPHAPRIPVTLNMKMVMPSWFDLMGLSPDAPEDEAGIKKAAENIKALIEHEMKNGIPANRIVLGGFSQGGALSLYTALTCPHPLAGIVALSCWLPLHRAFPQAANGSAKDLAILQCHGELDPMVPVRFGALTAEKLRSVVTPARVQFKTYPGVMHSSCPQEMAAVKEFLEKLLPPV
Fam108B counter: counter-screen for RBBP9 inhibitors: inhibitors of mouse Fam108B; recombinant Fam108B, FP-Rh probe fluorescence polarization; 300,000 tested, 0.33% active; inhibition, % at 9.51 µM;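 active means inhibition above the screen mean inhibition plus 3 SD, computed separately per campaign, cut at about 18% in these data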;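 further: inhibitors lower polarization as less probe binds the enzyme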
GSTO1 inh: counter-screen for RBBP9 inhibitors: inhibitors of human GSTO1. recombinant GSTO1, activity-based probe fluorescence polarization. AID 1974. inhibition, % at 5.96 µM. 300,000 tested, 1.1% active. P78417;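 active means inhibition above the campaign mean inhibition plus 3 SD, cut at about 35% in these data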;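 further: 0% = GSTO1-1 with DMSO and 100% = wells lacking GSTO1-1 enzyme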
Target sequence (P78417 whole entry, looked up): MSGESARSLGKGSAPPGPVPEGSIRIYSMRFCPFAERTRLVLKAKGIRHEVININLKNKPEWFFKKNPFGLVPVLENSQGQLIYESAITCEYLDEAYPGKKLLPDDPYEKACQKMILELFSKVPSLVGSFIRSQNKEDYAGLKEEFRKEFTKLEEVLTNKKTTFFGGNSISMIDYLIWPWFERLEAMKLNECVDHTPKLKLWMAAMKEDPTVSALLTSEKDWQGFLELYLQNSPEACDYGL
PME-1 primary: PME-1 (human) inhibition. Q9Y570. recombinant PME-1, FP-Rh probe fluorescence polarization. inhibition, % at 5.9 µM. 320,000 tested, 0.53% active;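 active means inhibition above the campaign mean of all compounds plus 3 SD, cut at about 26% in these data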;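 further: competitive labeling of PME-1 active site by serine hydrolase directed probe; 0% = PME-1 with DMSO and 100% = wells lacking PME-1 enzyme; inhibitors block probe labeling so polarization falls and inhibition rises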
PAD4 FP inh: blocks human protein arginine deiminase 4 | Q9UM07 | 330,000 tested, 0.41% active | recombinant PAD4, RCA probe fluorescence polarization | inhibition, % at 6.36 µM;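 active means percent inhibition above a cutoff equal to the mean of all tested compounds plus 3 SD, cut at about 15% in these data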;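 further: 0% = PAD4 with RCA probe and DMSO and 100% = probe without PAD4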
LYPLA1 inh: LYPLA1 (human) inhibition in PME1 counter-screen; O75608; recombinant LYPLA1, FP-Rh probe fluorescence polarization; inhibition, % at 5.9 µM; 320,000 tested, 0.16% active; AID 2174;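 active means inhibition above the mean of all tested compounds plus 3 SD, set per campaign, cut at about 14% in these data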;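 further: inhibitors block serine hydrolase probe labeling of LYPLA1 so polarization falls; 0% = enzyme with DMSO and 100% = wells lacking LYPLA1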
LYPLA1 conf: LYPLA1 (human) inhibition, confirmation counter-screen; shares compounds with LYPLA1 inh; recombinant LYPLA1, FP-Rh probe fluorescence polarization; inhibition, % at 5.9 µM; 480 tested, 69% active; AID 2233;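 active means mean inhibition across replicates above the hit cutoff set in the primary screen, cut at about 15% in these data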;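 further: loss of FP-Rh probe labeling of LYPLA1 seen as lower polarization; 0% = LYPLA1 with DMSO and 100% = wells lacking LYPLA1 enzyme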
* marks the source's active call; other numbers are inactive results; x = not tested or not shown; ! = not active in a repeat.

SMILES	LYPLA2 inh	Fam108B counter	GSTO1 inh	PME-1 primary	PAD4 FP inh	LYPLA1 inh	LYPLA1 conf
CCOC(=O)c1c(NC(=O)CSc2ncnc3ccccc23)sc(C(C)=O)c1C	5.2	-0.8	-6.2	4.3	9.7	15.8*	8.0
COC(=O)c1sc2cc(C(F)(F)F)cnc2c1-c1ccccc1	11.6	5.9	-2.7	-3.6	-2.3	16.8*	20.7*
COc1ccc(Cl)cc1NC(=O)c1[nH]c(C)c(C(C)=O)c1C	-0.2	1.1	3.0	-6.3	8.9	-1.1	x
CC(C)(C)n1nnnc1C(c1cccs1)N(Cc1ccccc1)Cc1ccco1 (stereo not drawn)	8.6	-4.3	-3.4	-1.4	0.4	3.4	x
O=C(CNc1ccc(Br)cc1)Nc1cccc(S(=O)(=O)N2CCCC2)c1	-6.1	x	x	8.8	-3.7	-3.8	x
CCCCC/C=N/NC(=O)c1[nH]c2ccc([N+](=O)[O-])cc2c1C	-0.4	-2.9	0.4	-19.5	-1.7	15.0*	39.9*
O=C(CSc1nnc(CNC(=O)c2ccccc2)o1)NCC1CCCO1 (stereo not drawn)	2.8	-1.0	6.9	2.4	1.4	-2.6	x
CCC(=O)c1ccc(N2CCN(C(=O)c3ccc(F)cc3)CC2)c(F)c1	16.0	-1.8	5.9	4.2	-3.6	5.4	x
O=[N+]([O-])c1ccc(N2CCN(c3cccc(Cl)c3)CC2)cn1	-2.5	1.3	4.0	5.0	-1.9	-2.0	x
C[C@H](NC(=O)OC(C)(C)C)c1nnc(SCC(=O)Nc2cccc(Cl)c2)o1	-1.0	-1.4	0.0	3.7	-0.5	-3.5	x
CCOC(=O)N/N=C/c1ccccc1F	1.7	0.6	-2.2	2.8	2.8	1.6	x
CCOc1ccc(Oc2cc(N)cc([N+](=O)[O-])c2)cc1	4.3	1.4	0.6	-7.1	-3.1	-4.3	x
N#Cc1ccccc1OCCCN1CCC(Cc2ccccc2)CC1	16.0	2.0	1.0	1.9	-2.3	59.0*	55.9*
C=C[C@]1(C)C[C@@H](OC(=O)CSCCN(CC)CC)[C@]2(C)C(C)CC[C@]3(CCC(=O)[C@H]32)[C@@H](C)[C@@H]1O (stereo partly drawn)	0.5	2.2	4.2	-2.8	-0.6	14.8*!	3.3
O=C(NC(=S)Nc1cccc(S(=O)(=O)NC2=NCCC2)c1)c1cc(-c2ccco2)nc2ccccc12	6.2	0.2	6.9	5.2	-4.8	-3.2	x
CCCSc1nc(N)c(C#N)c(-c2ccc(C)cc2)c1C#N	1.6	-3.3	0.4	2.5	0.4	1.4	x
COc1cc(NC(=O)C2CCC(CNc3c(N4CCC(C)CC4)c(=O)c3=O)CC2)cc(OC)c1 (stereo not drawn)	3.6	0.8	-3.8	3.3	-0.2	39.5*	39.9*
Cc1ccc(NC(=O)COC(=O)C2CC3C=CC2C3)cc1S(=O)(=O)N1CCCCC1 (stereo not drawn)	5.5	-2.3	0.3	5.2	1.2	19.5*	33.1*
CC1CN(Cc2cc(=O)oc3cc(O)c(Cl)cc23)CC(C)O1 (stereo not drawn)	20.5	5.8	3.5	2.7	-3.5	16.2*	42.3*
O=C(Cc1ccccc1)NCCn1ccc2ccccc21	6.5	1.1	-1.0	-1.2	-0.3	-0.4	x
COc1ccc(S(=O)(=O)Nc2ccc(Cc3ccncc3)cc2)cc1OC	1.2	3.9	25.1	14.7	3.4	20.3*	28.2*
Cc1ccc(C2(COC(=O)C(C)C)CO2)c(OC(=O)C(C)C)c1 (stereo not drawn)	4.2	1.3	-1.0	-0.1	-2.3	29.4*	1.4
COc1ccccc1C1CC(=O)NC(C)=C1C(=O)OCC(C)C (stereo not drawn)	4.1	2.2	-2.6	5.8	-1.9	-1.9	x
N#CC(C#N)=C1NC2(CCCCC2)Cc2ccccc21	11.2	-0.2	3.6	7.4	-6.3	2.3	x
COc1ccc(C2CC(c3cccs3)=NN2S(C)(=O)=O)cc1 (stereo not drawn)	4.1	-2.7	-0.2	7.5	2.3	-0.3	x
SMILES	LYPLA2 inh	Fam108B counter	GSTO1 inh	PME-1 primary	PAD4 FP inh	LYPLA1 inh	LYPLA1 conf
COC(=O)c1[nH]c2cc(OC)ccc2c1NC(=O)CN1CCN(c2cccc(C)c2)C(C)C1 (stereo not drawn)	10.9	4.3	20.8	9.9	-4.0	41.6*	47.7*
CCCn1nc(C(=O)N2CCN(S(=O)(=O)c3ccc(C)c(C)c3)CC2)c2ccccc2c1=O	23.2	x	x	17.0	3.0	3.3	x
COCCN(C(=O)c1sc2ccccc2c1Cl)c1c(N)n(CC(C)C)c(=O)[nH]c1=O	-7.5	x	x	-3.0	-2.3	0.2	x
O=C1CCC([N+](=O)[O-])C(c2ccc(-c3ccccc3)cc2)N1 (stereo not drawn)	10.5	3.1	-1.4	6.6	-1.6	22.0*	24.0*
COc1ccc(NC(=O)C2CCC(CNc3c(N4CCCCC4)c(=O)c3=O)CC2)cc1OC (stereo not drawn)	1.8	-2.8	2.6	-0.8	-3.0	17.0*	21.0*
CCOC(=O)CC(=O)Nc1c(C)cc(C)cc1C	5.9	1.7	-4.5	3.8	0.0	2.3	x
COc1ccc(NC(=O)C2CCC(CNc3c(N4CCC(C)CC4)c(=O)c3=O)CC2)cc1OC (stereo not drawn)	5.9	-0.1	-7.2	-0.2	-3.7	23.7*	26.3*
CC1CCc2c(sc(NC(=O)CN3CCN(C(=O)c4ccco4)CC3)c2C#N)C1 (stereo not drawn)	24.8	-3.2	-4.5	0.0	4.3	42.0*	41.8*
Cc1cnc(C(=O)OC(C(=O)Nc2cc(C(F)(F)F)ccc2Cl)c2ccccc2)cn1 (stereo not drawn)	-8.6	2.3	-2.3	3.8	0.2	31.5*	-0.2
O=C(COC(=O)c1ccc([N+](=O)[O-])cc1)Nc1ccccc1C(=O)NC1CC1	x	x	x	x	0.6	x	x
Cc1ccc(-c2cc[n+](Cc3ccccc3)cc2)cc1	-1.7	2.7	2.9	-1.4	-1.8	0.4	x
CCNC(=S)NNC(=O)Cn1c(=O)c2c(ncn2CCOC)n(Cc2ccccc2)c1=O	-9.7	-3.6	0.8	-4.3	0.8	40.9*	1.3
CCc1ccc(C(=O)COC(=O)C2CCN(c3ccc(C(F)(F)F)cn3)CC2)cc1	11.1	-5.6	10.2	-2.3	-4.1	2.4	x
COc1ccc(OC)c(-c2nn(-c3ccccc3)cc2C(=O)NCC(c2ccco2)N2CCCC2)c1 (stereo not drawn)	-0.2	x	x	1.9	-0.4	-1.2	x
COc1ccc(C(C(=O)NC(C)(C)C)N(C(=O)CCC(=O)Nc2cc(C)on2)c2ccccc2F)cc1 (stereo not drawn)	1.5	-0.5	3.2	1.9	1.7	14.7*	0.6
CCCn1c(SCC(=O)NC2CCCCC2)nnc1C1CC1	-0.3	4.6	-2.4	-0.2	-2.8	-2.3	x
